{"source": "PubChem BioAssay (EPA / NIEHS)", "key": {"[1]": {"experiment": "ACEA_AR_antagonist_AUC_viability: ACEA Biosciences xCELLigence Real-Time Cell Analysis on Androgen Receptor Antagonism for Viability (AID 2283776);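 also: area under impedance growth curve at 80 h after dosing as viability; hits lower the growth signal relative to DMSO meaning cytotoxicity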", "summary_of_the_method": "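22Rv1 human prostate cancer cells were seeded on electrode plates, monitored overnight, then exposed to eight 1:4 dilutions from 100 uM final. Impedance-based growth kinetics at 80 h gave an AUC viability endpoint normalized to DMSO.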"}, "[2]": {"experiment": "ACEA_ER_AUC_viability: ACEA Biosciences xCELLigence Real-Time Cell Analysis on Estrogen Receptor Agonism for Viability (AID 2283782);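 also: continuous compound exposure with impedance area under curve over 80 h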", "summary_of_the_method": "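T-47D; phenol red-free RPMI1640 + 10% CS-FBS; 8 conc., 1:4 serial, max 100 uM final, ≤0.5% DMSO; n = 2; continuous exposure; impedance monitored to 80 h post-dose; AUC vs DMSO.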"}, "AR (gene 367) [3]": {"target": "AR (gene 367) (UniProt P10275)", "sequence (P10275 whole entry, looked up)": "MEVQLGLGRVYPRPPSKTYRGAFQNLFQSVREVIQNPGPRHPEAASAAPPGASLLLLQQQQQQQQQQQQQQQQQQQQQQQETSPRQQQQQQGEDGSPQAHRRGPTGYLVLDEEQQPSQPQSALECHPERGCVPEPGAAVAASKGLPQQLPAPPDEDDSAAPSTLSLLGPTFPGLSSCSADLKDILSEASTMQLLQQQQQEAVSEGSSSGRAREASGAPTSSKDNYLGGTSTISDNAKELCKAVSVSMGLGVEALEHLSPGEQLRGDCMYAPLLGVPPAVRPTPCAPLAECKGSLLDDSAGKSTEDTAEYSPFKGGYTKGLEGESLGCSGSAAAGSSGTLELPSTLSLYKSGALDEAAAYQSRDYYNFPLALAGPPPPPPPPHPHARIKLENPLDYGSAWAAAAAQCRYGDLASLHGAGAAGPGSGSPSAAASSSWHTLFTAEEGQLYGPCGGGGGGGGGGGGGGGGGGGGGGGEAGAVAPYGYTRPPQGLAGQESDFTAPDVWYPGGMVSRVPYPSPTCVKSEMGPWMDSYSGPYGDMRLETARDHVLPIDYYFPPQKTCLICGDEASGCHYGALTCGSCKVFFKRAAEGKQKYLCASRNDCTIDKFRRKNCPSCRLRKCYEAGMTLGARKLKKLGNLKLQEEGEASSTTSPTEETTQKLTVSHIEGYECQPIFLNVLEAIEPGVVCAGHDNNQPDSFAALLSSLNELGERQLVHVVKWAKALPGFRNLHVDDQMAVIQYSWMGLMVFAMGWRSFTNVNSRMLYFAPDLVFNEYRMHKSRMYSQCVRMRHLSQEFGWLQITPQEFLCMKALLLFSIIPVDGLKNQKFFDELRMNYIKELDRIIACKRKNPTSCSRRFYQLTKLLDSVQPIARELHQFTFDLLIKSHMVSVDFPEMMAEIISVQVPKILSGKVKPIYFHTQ", "experiment": "ACEA_AR_antagonist_80hr: ACEA Biosciences xCELLigence Real-Time Cell Analysis on Androgen Receptor Antagonism for Proliferation (AID 2283787)", "summary_of_the_method": "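Growth-kinetic antagonist readout in 22Rv1 cells, taken 80 h after continuous compound exposure. Activity fitted as signal loss relative to DMSO negative control.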"}, "[4]": {"experiment": "STM_H9_NormalizedViability: Cytotoxicity Assessment at 120 hours in the Stemina devTOX quickPredict H9 human embryonic stem cell (hESC)-based Assay (AID 2283784)", "summary_of_the_method": "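Pluripotent H9 cells dosed, fresh medium plus compound q24h → cell layer read by CellTiter-Fluor → RFU blank-corrected, normalized to DMSO 0.1% mean. Loss-of-signal fit, DMSO as baseline.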"}, "AR (gene 367) [5]": {"target": "AR (gene 367) (UniProt P10275)", "experiment": "ACEA_AR_agonist_80hr: ACEA Biosciences xCELLigence Real-Time Cell Analysis on Androgen Receptor Agonism for Proliferation (AID 2283783);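 also: hits increase impedance growth signal above DMSO baseline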", "summary_of_the_method": "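Androgen-driven proliferation in 22Rv1 cells is tracked as electrical impedance, taken 80 h after continuous exposure to compound (eight concentrations, 1:4 steps, maximum 100 uM final). Activity is fitted in the positive direction with DMSO as baseline.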"}}, "note": "Inconclusive results are not listed. Calls of active or inactive are those of the source. The calls were made as follows: active = hit-call score of the fitted dose curve at least 0.9, where 1 is the maximum; inconclusive = response in the unintended direction; inactive = score below 0.9.", "data": [{"smiles": "CC1(C)C(=O)NC(=O)N1CO", "values": [{"measurement": "outcome", "setting": "[1]", "result": "inactive"}, {"measurement": "outcome", "setting": "[2]", "result": "inactive"}]}, {"smiles": "CN(C)C(=O)NC1(c2ccccc2)CCN(CC[C@@]2(c3ccc(F)c(F)c3)CN(C(=O)c3ccccc3)CCO2)CC1", "values": [{"measurement": "outcome", "setting": "[1]", "result": "inactive"}, {"measurement": "AC50", "setting": "[2]", "result": "25.4 µM (active)"}]}, {"smiles": "Oc1ccccc1O", "values": [{"measurement": "AC50", "setting": "[1]", "result": "28.9 µM (active)"}, {"measurement": "AC50", "setting": "[2]", "result": "90.5 µM (active)"}]}, {"smiles": "CCCCCCCC(=O)OC", "values": [{"measurement": "outcome", "setting": "[1]", "result": "inactive"}, {"measurement": "outcome", "setting": "[2]", "result": "inactive"}]}, {"smiles": "O=NO", "values": [{"measurement": "outcome", "setting": "[1]", "result": "inactive"}, {"measurement": "outcome", "setting": "[2]", "result": "inactive"}]}, {"smiles": "C/C=C/C=C/C(=O)O", "values": [{"measurement": "outcome", "setting": "[1]", "result": "inactive"}, {"measurement": "outcome", "setting": "[2]", "result": "inactive"}]}, {"smiles": "Cc1ccc(-c2cc(C(F)(F)F)nn2-c2ccc(S(N)(=O)=O)cc2)cc1", "values": [{"measurement": "AC50", "setting": "[1]", "result": "15.9 µM (active)"}, {"measurement": "AC50", "setting": "[2]", "result": "90.7 µM (active)"}, {"measurement": "AC50", "setting": "AR (gene 367) [3]", "result": "12.7 µM (active)"}]}, {"smiles": "Cc1cc(Cc2ccc(N)c(C)c2)ccc1N", "values": [{"measurement": "outcome", "setting": "[1]", "result": "inactive"}, {"measurement": "outcome", "setting": "[4]", "result": "inactive"}]}, {"smiles": "O=C(O)c1cccnc1", "values": [{"measurement": "outcome", "setting": "[1]", "result": "inactive"}, {"measurement": "outcome", "setting": "[2]", "result": "inactive"}, {"measurement": "outcome", "setting": "[4]", "result": "inactive"}]}, {"smiles": "COC(=O)[C@H]1[C@H]2C[C@@H]3c4[nH]c5cc(OC)ccc5c4CCN3C[C@H]2C[C@@H](OC(=O)c2cc(OC)c(OC)c(OC)c2)[C@@H]1OC", "values": [{"measurement": "AC50", "setting": "[1]", "result": "33 µM (active)"}, {"measurement": "AC50", "setting": "[2]", "result": "60.5 µM (active)"}, {"measurement": "outcome", "setting": "[4]", "result": "inactive"}]}, {"smiles": "CC1=C(C)S(=O)(=O)CCS1(=O)=O", "values": [{"measurement": "AC50", "setting": "[1]", "result": "88.8 µM (active)"}, {"measurement": "outcome", "setting": "[2]", "result": "inactive"}, {"measurement": "outcome", "setting": "AR (gene 367) [5]", "result": "inactive"}, {"measurement": "AC50", "setting": "AR (gene 367) [3]", "result": "79.6 µM (active)"}]}, {"smiles": "CC(COCC(C)OC(=O)c1ccccc1)OC(=O)c1ccccc1", "note": "(stereo not drawn)", "values": [{"measurement": "outcome", "setting": "[1]", "result": "inactive"}, {"measurement": "outcome", "setting": "[4]", "result": "inactive"}]}, {"smiles": "O=C1CCCCC1", "values": [{"measurement": "outcome", "setting": "[1]", "result": "inactive"}, {"measurement": "outcome", "setting": "[2]", "result": "inactive"}, {"measurement": "outcome", "setting": "AR (gene 367) [3]", "result": "inactive"}]}, {"smiles": "CN(C)CCCN1c2ccccc2Sc2ccc(Cl)cc21", "values": [{"measurement": "AC50", "setting": "[2]", "result": "13.1 µM (active)"}, {"measurement": "AC50", "setting": "[4]", "result": "3.22 µM (active)"}]}, {"smiles": "Nc1nc(Cl)nc2c1ncn2[C@H]1C[C@H](O)[C@@H](CO)O1", "values": [{"measurement": "AC50", "setting": "[1]", "result": "1.45 µM (active)"}, {"measurement": "AC50", "setting": "[2]", "result": "0.0619 µM (active)"}, {"measurement": "AC50", "setting": "[4]", "result": "0.902 µM (active)"}]}, {"smiles": "NC(=Nc1ccccc1)Nc1ccccc1", "values": [{"measurement": "outcome", "setting": "[1]", "result": "inactive"}, {"measurement": "AC50", "setting": "[2]", "result": "1.79 µM (active)"}, {"measurement": "outcome", "setting": "[4]", "result": "inactive"}]}, {"smiles": "CC(=O)CC(c1ccccc1)c1c(O)c2ccccc2oc1=O", "note": "(stereo not drawn)", "values": [{"measurement": "outcome", "setting": "[1]", "result": "inactive"}, {"measurement": "outcome", "setting": "[2]", "result": "inactive"}, {"measurement": "outcome", "setting": "[4]", "result": "inactive"}]}, {"smiles": "CCCCCCCCCC[N+](C)(C)[O-]", "values": [{"measurement": "outcome", "setting": "[1]", "result": "inactive"}, {"measurement": "outcome", "setting": "[4]", "result": "inactive"}, {"measurement": "outcome", "setting": "AR (gene 367) [3]", "result": "inactive"}]}, {"smiles": "O=C(NS(=O)(=O)/C=C/c1cccs1)c1ccc(F)cc1Br", "values": [{"measurement": "AC50", "setting": "[1]", "result": "3.42 µM (active)"}, {"measurement": "AC50", "setting": "AR (gene 367) [3]", "result": "3.96 µM (active)"}]}]}
